{"source": "PubChem BioAssay (Tox21)", "note": "Inconclusive results are not listed. Some structures have more than one record in an assay (separate samples or runs), and their calls can disagree. Calls of active or inactive are those of the source. Calls come from the whole dose curve; as a rule, active = well fitted activation curve with a large enough effect in the repeat runs; inconclusive = weak or mixed curves; inactive = flat fitted curve, though single readings scatter."}
{"assay": "A CellTox Green Cytotoxicity Assay to monitor cytotoxicity in HEK293 cells - 32 hour (AID 1224881); note: nearly all actives have a fitted effect of over 40% in size; note: potency is the fitted concentration of half-maximal effect; for cytotoxicity increase: % is set by controls: 0 for no effect and ±100 for the full control effect", "details": "CellTox Green fluorescence; series mostly up to 76.8 µM; cytotoxicity increase: at the top concentration", "procedure,_shortened": "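Fluorescence from a DNA-binding dye excluded by viable cells was measured repeatedly in the same HEK293 wells (600 cells/well) during continuous compound exposure at 37 C. Each assay gives one read point: 0, 8, 16, 24, 32 or 40 h.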"}
{"molecule": "CC1=NC(C)OC1C", "note": "(stereo unspecified)", "cytotoxicity increase": "12.6% (inactive)"}
{"molecule": "CCCC(c1cc(C(C)(C)C)c(O)cc1C)c1cc(C(C)(C)C)c(O)cc1C", "Potency": "49.6 µM (active)"}
{"molecule": "CCCCCCCCn1sc(Cl)c(Cl)c1=O", "Potency": "1.23 µM (active)"}
{"molecule": "CSc1ccc(/C=C2/C(C)=C(CC(=O)O)c3cc(F)ccc32)cc1", "cytotoxicity increase": "5.65% [at 35.3 µM] (inactive)"}
{"molecule": "C/C=C(\\C)C(=O)OCc1ccccc1", "cytotoxicity increase": "21.5% (inactive)"}
{"molecule": "CCOC(=O)O[C@H](C)OC(=O)c1ccc2c(c1)cc(C(=O)NC1CCN(C(C)C)CC1)n2Cc1cc(-c2ccc(Cl)s2)on1", "Potency": "18.2 µM (active)"}
{"molecule": "O=c1[nH]cnc2nc[nH]c12", "cytotoxicity increase": "-19.8% [at 35.3 µM] (inactive)"}
{"molecule": "C[C@]12CCC(=O)C=C1CC[C@@H]1[C@@H]2[C@@H](O)C[C@@]2(C)[C@H]1CC[C@]2(O)C(=O)COC(=O)CCC(=O)O", "cytotoxicity increase": "2.94% [at 35.3 µM] (inactive)"}
{"molecule": "NC(=O)CC[C@@H]1NC(=O)[C@H](Cc2ccccc2)NC(=O)[C@H](Cc2ccc(O)cc2)NC(=O)CCSSC[C@@H](C(=O)N2CCC[C@H]2C(=O)N[C@@H](CCCN=C(N)N)C(=O)NCC(N)=O)NC(=O)[C@H](CC(N)=O)NC1=O", "cytotoxicity increase": "-12.4% [at 35.3 µM] (inactive)"}
{"molecule": "COC(=O)C1=C(C)NC(C)=C(C(=O)OCC(C)C)C1c1ccccc1[N+](=O)[O-]", "note": "(stereo unspecified)", "Potency": "49 µM (active) and inactive"}
{"molecule": "[Cl][Au]([Cl])[Cl]", "Potency": "19.5 µM (active)"}
{"molecule": "OCCCCCCCCCCCCBr", "cytotoxicity increase": "20.9% (inactive)"}
{"molecule": "CC(C)=CCOc1ccc(/C=C/C(=O)c2ccc(OCC=C(C)C)cc2OCC(=O)O)cc1", "cytotoxicity increase": "-2.05% [at 35.3 µM] (inactive)"}
{"molecule": "CSc1ccc(C(=O)c2[nH]c(=O)[nH]c2C)cc1", "cytotoxicity increase": "1.26% [at 35.3 µM] (inactive)"}
{"molecule": "CC(C)(C)c1ccc(C(=O)CCCN2CCC(OC(c3ccccc3)c3ccccc3)CC2)cc1", "Potency": "23.9 µM (active)"}
{"molecule": "CCC(C)Nc1ccc(NC(C)CC)cc1", "note": "(stereo unspecified)", "Potency": "12.5 µM (active)"}
{"molecule": "O=[N+]([O-])c1ccccc1Nc1ccccc1", "cytotoxicity increase": "-2.98% (inactive)"}
{"molecule": "Clc1ccc2nsnc2c1NC1=NCCN1", "cytotoxicity increase": "-9.52% [at 35.3 µM] (inactive)"}
{"molecule": "CCCCc1oc2ccc(NS(C)(=O)=O)cc2c1C(=O)c1ccc(OCCCN(CCCC)CCCC)cc1", "Potency": "21.3 µM (active)"}
{"molecule": "NNC(=O)c1cccc(C(=O)NN)c1", "cytotoxicity increase": "-5.32% (inactive)"}
{"molecule": "CCCCCCCCCCCCCCCS(=O)(=O)Oc1ccccc1", "cytotoxicity increase": "12.7% [at 35.3 µM] (inactive)"}
{"molecule": "CCC(C)(C)C1CCCCC1OC(C)=O", "note": "(stereo unspecified)", "cytotoxicity increase": "2.31% (inactive)"}
{"molecule": "CCCCCCC[N+](CC)(CC)CCCCc1ccc(Cl)cc1", "Potency": "5.35 µM (active)"}
{"molecule": "CCCCCOC(=O)CCCC", "cytotoxicity increase": "2.92% (inactive)"}
{"molecule": "OCCN(CCO)c1nc(N2CCCCC2)c2nc(N(CCO)CCO)nc(N3CCCCC3)c2n1", "Potency": "19 µM (active)"}
{"molecule": "Cc1cccc(S(=O)(=O)O)c1C", "cytotoxicity increase": "-18.1% (inactive)"}
{"molecule": "COc1cc(/C=C/C(=O)O[C@H]2CC[C@]34C[C@]35CC[C@]3(C)[C@@H]([C@H](C)CCC=C(C)C)CC[C@@]3(C)[C@@H]5CC[C@H]4C2(C)C)ccc1O", "cytotoxicity increase": "-17.6% [at 35.3 µM] (inactive)"}
{"molecule": "CCCCCCCCCCn1cc[n+](CCCCCCCCCC)c1C", "Potency": "19.5 µM (active)"}
{"molecule": "Clc1ccc(C(Cn2ccnc2)OCc2ccc(Sc3ccccc3)cc2)c(Cl)c1", "note": "(stereo unspecified)", "cytotoxicity increase": "1.01% [at 35.3 µM] (inactive)"}
{"molecule": "Cc1cc(N)c(S(=O)(=O)O)cc1Cl", "cytotoxicity increase": "-5.74% (inactive)"}
{"molecule": "CC(C)(C)c1ccc(C(=O)O)cc1", "cytotoxicity increase": "-1.98% (inactive)"}
{"molecule": "CCCCCCCCCCC=O", "cytotoxicity increase": "6.71% (inactive)"}
{"molecule": "CC(C)C(C)(C)C(C)(C)C(C)(C)S", "cytotoxicity increase": "-4.58% (inactive)"}
{"molecule": "Oc1cccc2cc3cccc(O)c3c(O)c12", "cytotoxicity increase": "-10.2% (inactive)"}
{"molecule": "CC(=O)OCC(C)OC(C)=O", "note": "(stereo unspecified)", "cytotoxicity increase": "-9.1% (inactive)"}
{"molecule": "c1ccc(CSCc2ccccc2)cc1", "cytotoxicity increase": "6.31% (inactive)"}
{"assay": "A CellTox Green Cytotoxicity Assay to monitor cytotoxicity in HepG2 cells - 0 hour (AID 1224882); note: nearly all actives have a fitted effect of over 35% in size; note: potency is the fitted concentration of half-maximal effect; for Cytotoxicity: % is set by controls: 0 for no effect and ±100 for the full control effect", "details": "CellTox Green fluorescence; series mostly up to 76.8 µM; cytotoxicity: at the top concentration", "procedure,_shortened": "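Real-time cytotoxicity: fluorescence of a cell-impermeant cyanine dye binding DNA of dead HepG2 cells, measured repeatedly (0–40 h) during compound exposure at 37 C. Cells seeded 600/well with reagent, dosed after 5 h.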"}
{"molecule": "CC1=NC(C)OC1C", "note": "(stereo unspecified)", "cytotoxicity": "-0.666% (inactive)"}
{"molecule": "CCCC(c1cc(C(C)(C)C)c(O)cc1C)c1cc(C(C)(C)C)c(O)cc1C", "cytotoxicity": "-7.23% (inactive)"}
{"molecule": "CCCCCCCCn1sc(Cl)c(Cl)c1=O", "cytotoxicity": "0.348% (inactive)"}
{"molecule": "CSc1ccc(/C=C2/C(C)=C(CC(=O)O)c3cc(F)ccc32)cc1", "cytotoxicity": "0.499% [at 35.3 µM] (inactive)"}
{"molecule": "C/C=C(\\C)C(=O)OCc1ccccc1", "cytotoxicity": "-3.28% (inactive)"}
{"molecule": "CCOC(=O)O[C@H](C)OC(=O)c1ccc2c(c1)cc(C(=O)NC1CCN(C(C)C)CC1)n2Cc1cc(-c2ccc(Cl)s2)on1", "cytotoxicity": "0.788% (inactive)"}
{"molecule": "O=c1[nH]cnc2nc[nH]c12", "cytotoxicity": "2.05% [at 35.3 µM] (inactive)"}
{"molecule": "C[C@]12CCC(=O)C=C1CC[C@@H]1[C@@H]2[C@@H](O)C[C@@]2(C)[C@H]1CC[C@]2(O)C(=O)COC(=O)CCC(=O)O", "cytotoxicity": "-12.4% [at 35.3 µM] (inactive)"}
{"molecule": "NC(=O)CC[C@@H]1NC(=O)[C@H](Cc2ccccc2)NC(=O)[C@H](Cc2ccc(O)cc2)NC(=O)CCSSC[C@@H](C(=O)N2CCC[C@H]2C(=O)N[C@@H](CCCN=C(N)N)C(=O)NCC(N)=O)NC(=O)[C@H](CC(N)=O)NC1=O", "cytotoxicity": "4.83% [at 35.3 µM] (inactive)"}
{"molecule": "COC(=O)C1=C(C)NC(C)=C(C(=O)OCC(C)C)C1c1ccccc1[N+](=O)[O-]", "note": "(stereo unspecified)", "Potency": "inactive"}
{"molecule": "[Cl][Au]([Cl])[Cl]", "cytotoxicity": "-7.5% (inactive)"}
{"molecule": "OCCCCCCCCCCCCBr", "cytotoxicity": "6.48% (inactive)"}
{"molecule": "CC(C)=CCOc1ccc(/C=C/C(=O)c2ccc(OCC=C(C)C)cc2OCC(=O)O)cc1", "cytotoxicity": "-2.42% [at 35.3 µM] (inactive)"}
{"molecule": "CSc1ccc(C(=O)c2[nH]c(=O)[nH]c2C)cc1", "cytotoxicity": "-3.66% [at 35.3 µM] (inactive)"}
{"molecule": "CCC(C)Nc1ccc(NC(C)CC)cc1", "note": "(stereo unspecified)", "cytotoxicity": "-10.3% (inactive)"}
{"molecule": "O=[N+]([O-])c1ccccc1Nc1ccccc1", "cytotoxicity": "3.77% (inactive)"}
{"molecule": "Clc1ccc2nsnc2c1NC1=NCCN1", "cytotoxicity": "-6.45% [at 35.3 µM] (inactive)"}
{"molecule": "CCCCc1oc2ccc(NS(C)(=O)=O)cc2c1C(=O)c1ccc(OCCCN(CCCC)CCCC)cc1", "cytotoxicity": "-1.7% [at 35.3 µM] (inactive)"}
{"molecule": "NNC(=O)c1cccc(C(=O)NN)c1", "cytotoxicity": "-7.23% (inactive)"}
{"molecule": "CCCCCCCCCCCCCCCS(=O)(=O)Oc1ccccc1", "cytotoxicity": "4.35% [at 35.3 µM] (inactive)"}
{"molecule": "CCC(C)(C)C1CCCCC1OC(C)=O", "note": "(stereo unspecified)", "cytotoxicity": "0.801% (inactive)"}
{"molecule": "CCCCCCC[N+](CC)(CC)CCCCc1ccc(Cl)cc1", "cytotoxicity": "4.59% [at 35.3 µM] (inactive)"}
{"molecule": "CCCCCOC(=O)CCCC", "cytotoxicity": "-0.568% (inactive)"}
{"molecule": "OCCN(CCO)c1nc(N2CCCCC2)c2nc(N(CCO)CCO)nc(N3CCCCC3)c2n1", "Potency": "23.9 µM (active)"}
{"molecule": "Cc1cccc(S(=O)(=O)O)c1C", "cytotoxicity": "3.56% (inactive)"}
{"molecule": "COc1cc(/C=C/C(=O)O[C@H]2CC[C@]34C[C@]35CC[C@]3(C)[C@@H]([C@H](C)CCC=C(C)C)CC[C@@]3(C)[C@@H]5CC[C@H]4C2(C)C)ccc1O", "cytotoxicity": "10.5% [at 35.3 µM] (inactive)"}
{"molecule": "CCCCCCCCCCn1cc[n+](CCCCCCCCCC)c1C", "cytotoxicity": "1.74% (inactive)"}
{"molecule": "Clc1ccc(C(Cn2ccnc2)OCc2ccc(Sc3ccccc3)cc2)c(Cl)c1", "note": "(stereo unspecified)", "cytotoxicity": "6.23% [at 35.3 µM] (inactive)"}
{"molecule": "Cc1cc(N)c(S(=O)(=O)O)cc1Cl", "cytotoxicity": "0.496% (inactive)"}
{"molecule": "CC(C)(C)c1ccc(C(=O)O)cc1", "cytotoxicity": "2.52% (inactive)"}
{"molecule": "CCCCCCCCCCC=O", "cytotoxicity": "-7.57% (inactive)"}
{"molecule": "CC(C)C(C)(C)C(C)(C)C(C)(C)S", "cytotoxicity": "-0.301% (inactive)"}
{"molecule": "Oc1cccc2cc3cccc(O)c3c(O)c12", "cytotoxicity": "-1.35% (inactive)"}
{"molecule": "CC(=O)OCC(C)OC(C)=O", "note": "(stereo unspecified)", "cytotoxicity": "-2.66% (inactive)"}
{"molecule": "c1ccc(CSCc2ccccc2)cc1", "cytotoxicity": "-1.14% (inactive)"}
